12 sequences from the supplement of paper PMC6555819 can be followed below.

Common to all, as to assay: PBM binding z-score (relative to random genomic background probes); higher = stronger binding; sequences stand for … in GC…GCGATTGACAGCGTAGAATGAAGG
Assay [1] has as its system FXR:RXRa (NR concentration 270 nM, RXRa partner concentration 90 nM). A digest of the protocol:
(§1)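 Scanned fluorescence from custom Agilent 4×180K protein-binding microarrays was regression-normalized. Binding z-scores use random background probes as reference. Ligand-free nuclear receptor dimers were incubated on the arrays for 1 h and detected with antibodies against each partner (one per run).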

Assay [2] deals with LXRa:RXRa (NR concentration 270 nM, RXRa partner concentration 90 nM). In outline: as §1
Assay [3] concerns LXRa homodimer (NR concentration 270 nM). A digest of the protocol:
as §1

In assay [4] the test system is LXRb:RXRa (NR concentration 270 nM, RXRa partner concentration 90 nM). In outline:
as §1

Assay [5] deals with LXRb homodimer (NR concentration 270 nM). A digest of the protocol: as §1
For assay [6], the system named is PPARa:RXRa (NR concentration 270 nM, RXRa partner concentration 90 nM). A digest of the protocol:
as §1

The subject of assay [7] is PPARg:RXRa (NR concentration 180 nM, RXRa partner concentration 90 nM). A digest of the protocol:
as §1

Assay [8] concerns PPARg:RXRa 270nM:90nM, anti-RXR (NR concentration 270 nM, RXRa partner concentration 90 nM). A digest of the protocol: as §1
The subject of assay [9] is PPARg:RXRa 30nM:10nM, anti-RXR (NR concentration 30 nM, RXRa partner concentration 10 nM). In outline: as §1
For assay [10], the system named is PPARg:RXRa 90nM:30nM, anti-RXR (NR concentration 90 nM, RXRa partner concentration 30 nM). A digest of the protocol:
as §1

For AGCTCTAGGTAAAGATAGTTCAGTGAATGCAAAT, the PBM binding z-score is -0.108 in assay [1]; 3.76 in assay [2]; 0.0998 in assay [3]; 0.693 in assay [4]; -0.0126 in [5]; 0.354 in [6]. Further, the PBM binding z-score was 0.0941 in [7], 0.135 in [8], -0.22 in assay [9] and -0.0707 in assay [10].

With AGAATGAGGTTAAGATCAGGCAAACAGAATACAT, the PBM binding z-score in assay [1] was 2.11; in assay [2] it was 5.61; in assay [3], -0.312; in [4], 2.82; in [5], -0.408; in [6], 3.45. In addition, the PBM binding z-score amounted to 2.21 in assay [7], 2.38 in [8], 0.95 in [9] and 1.63 in assay [10].

Regarding CGTCAAAGTTCAACTAAGGTAACCTAAAGCACGC, the PBM binding z-score in assay [1] worked out at 7.07; in assay [2], 6.1; in [3] it was 4.45; in [4], 4.4; in assay [5], 2.21; in assay [6], 5.35. Also, the PBM binding z-score in [7] came out at 5.27; in assay [8], 5.95; in assay [9] it was 2.33; in assay [10], 4.85.

On to ATCGAAAGGTAGAAGGTGAGTATACCCACCCGAA, for which the PBM binding z-score was 0.00191 in [1]; 0.0493 in assay [2]; -0.115 in assay [3]; -0.132 in assay [4]; 0.0948 in assay [5]; 1.26 in assay [6]. Also, the PBM binding z-score in assay [7] amounted to 1.3; in assay [8], 1.72; in assay [9] it was 0.876; in [10], 1.03.

As to CTTCCAAGGTCAGAGAGGTCAGTGAATGCCGAGT, the PBM binding z-score was found to be 5.96 in assay [1]; 5.16 in assay [2]; 3.44 in assay [3]; 4.49 in assay [4]; 0.991 in assay [5]; 4.78 in assay [6]. Besides, the PBM binding z-score in assay [7] turned out to be 3.44; in [8], 4.24; in [9], 1.24; in [10], 2.89.

In the case of TCTGTTAGGTCAGTTGGTCAGCTAACGAGCTGCC, the PBM binding z-score in assay [1] is 2.18; in [2] it was 1.74; in assay [3], 0.264; in assay [4], 1.37; in assay [5], 2.71; in assay [6], 1.99. Besides, the PBM binding z-score in [7] was determined as 0.27; in [8], 2.47; in assay [9], 3.02; in [10] it was 2.76.

As for GTACCAAGGGGAATAGGTCGTTGATGAGTAGGCG, the PBM binding z-score in assay [1] is -0.0504; in [2], 0.00136; in assay [3], -0.0435; in [4], 0.269; in assay [5] it was -0.418; in [6] it was 1.3. The PBM binding z-score in assay [7] is 0.915; in assay [8], 1.15; in [9] it was 0.0532; in assay [10] it was 0.835.

CGTCCAAGGTGAAGGTCAGTGAAAGAGACTCGAA: the PBM binding z-score is 1.84 in assay [1]; 1.4 in [2]; -0.233 in assay [3]; 1.25 in assay [4]; -0.872 in assay [5]; 3.04 in assay [6]. Moreover, the PBM binding z-score in assay [7] turned out to be 2.5; in assay [8], 2.81; in [9], 0.634; in assay [10], 1.96.

Regarding CCTAGTTGGTCAGGAGGTCACAGACCGGATATGA, the PBM binding z-score came to 4.08 in assay [1]; 3.46 in [2]; 1.53 in assay [3]; 3.38 in assay [4]; 0.251 in assay [5]; 4.41 in assay [6]. Also, the PBM binding z-score in [7] is 3.79; in assay [8], 4.28; in assay [9], 1.81; in assay [10] it was 3.37.

For the sequence TCATATAGGTAAAGCTGAAAGTCGAACGATATGA, the PBM binding z-score in assay [1] is 0.358; in assay [2] it was 0.331; in assay [3] it was -0.286; in [4] it was 0.366; in [5], -0.268; in assay [6] it was 0.995. For the same sequence, the PBM binding z-score amounted to 0.806 in assay [7], 1.97 in assay [8], 3.45 in assay [9] and 2.72 in assay [10].

Consider GATACAGGGTCAAGGCGAGAGTACGCGTATTGAT, for which the PBM binding z-score in assay [1] was 6.79; in assay [2], 4.05; in assay [3], -0.0981; in assay [4], 3.74; in assay [5], 0.243; in assay [6] it was 5.39. For the same sequence, the PBM binding z-score was determined as 5.7 in [7], 5.39 in assay [8], 2.2 in assay [9] and 4.05 in assay [10].

For the sequence ATACCAAGGTGATCGTGAGGTCGTTGCTACTAAC, the PBM binding z-score in [1] turned out to be 1.95; in assay [2], 1.3; in assay [3], 0.422; in assay [4], 1.19; in [5] it was 0.0744; in [6], 1.65. Besides, the PBM binding z-score is 0.201 in assay [7], 0.438 in [8], -0.28 in assay [9] and 0.185 in assay [10].
